These results are taken from PubChem BioAssay (NCATS).

The structures appear in SMILES notation. Values without a mark were called inactive. Inconclusive results are not listed. The source made the active and inactive calls. Unless noted, calls come from the whole dose curve; as a rule, active = well fitted curve in either direction with a large enough effect (not every such curve was filed as active); inconclusive = small, poorly fitted or top-dose-only effect, or another doubt; inactive = flat fitted curve, though single readings scatter.

A short description of test [1]: AP1 Signaling Pathway (AID 357).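 Note: ME-180 reporter cells stimulated with EGF at its EC50 level; % is set by controls: 0 for no effect and ±100 for the full control effect.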 Summed up:
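Read-out was the 460nm/530nm emission ratio (excitation 405nm) after CCF4 loading for 2.5 hours at room temperature. Cells carried an AP-1-driven beta-lactamase reporter, were stimulated with EC50 EGF plus compound for 5 hours, and AC50 values came from titrations.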

Test [2] can be described thus: NFAT Signaling Pathway (AID 444).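 Note: carbachol stimulus at about its EC50 of 1 µM final; % is set by controls: 0 for no effect and ±100 for the full control effect.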 The note with it: Jurkat NFAT-bla M1, carbachol, beta-lactamase ratio, 5 h; at 17.2 µM (top of the series) unless noted. Summed up:
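Jurkat cells with NFAT-driven β-lactamase reporter and co-expressed M1 receptor, stimulated with carbachol (final 1 uM, ~EC50), compound titration, 5 h at 37 °C. CCF4 loaded 1 h at RT; 460/530 nm ratio gave %activity and AC50.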

Test [3] in a line: Stat Signaling Pathway (AID 446).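 Note: ME-180 cervical cancer cells given 40 pM IL-6 alongside compound; SIE-controlled beta-lactamase reporter measured as 460/530 nm FRET emission ratio; % is set by controls: 0 for no effect and ±100 for the full control effect.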 Summed up: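 FRET read-out (405 nm excitation, 460/530 nm emission) of a beta-lactamase reporter under a STAT-inducible element in ME-180 cervical carcinoma cells. Cells with compound receive 40 pM IL-6 for 5 h. Values are normalised to AC90 stimulation and AC90 JAK-inhibitor controls.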
For test [4], the target named is 3',5'-cyclic-AMP phosphodiesterase 4B (Homo sapiens) (UniProt Q07343). Description: qHTS Assay for Inhibitors of PDE-IV (AID 607; active = well fitted activation curve with a large enough effect in the main read-out, with a control signal flat, not every such curve was filed as active; note: % of control where 0% means no effect). Summed up:
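Cell-based read-out of cAMP via a modified cyclic nucleotide-gated channel and membrane potential dye (535/590 nm) in HEK293 cells expressing PDE4 endogenously. Compounds tested up to 22.9 uM final; 100 uM RO 20-1724 reference.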
Background: Quantitative high-throughput screening tests each substance at several concentrations.

For test [5], the target named is Glucocorticoid receptor (Homo sapiens) (UniProt P04150). Put plainly: GR-EFC Redistribution (AID 451; calls by dose curve; note: potency is the fitted concentration of half-maximal effect). The following applies: CHO-K1 GR-EFC translocation, beta-gal luminescence, 2 h. The procedure, abridged:
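CHO-K1 cells expressing nuclear EA and GR-ED fragments of b-gal; compounds titrated up to 46 uM final, 2 h at 37 C. GR nuclear translocation read as complemented b-gal luminescence after 1 h RT detection.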

In test [6] the target is Mitogen-activated protein kinase 10 (Mus musculus) (UniProt Q61831). Put plainly: JNK3 AlphaScreen Assay (AID 530).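 Note: kinase came from lysate of stimulated human HepG2 cells; signal reports phosphorylation of biotinylated GST-cJun 1-79 at Ser73 with 10 µM ATP; % is set by controls: 0 for no effect and ±100 for the full control effect.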 Summed up:
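Activity was read by AlphaScreen after JNK3-containing HepG2 lysate (cytokine pre-activated) phosphorylated biotinylated GST-cJun with 10 uM ATP at room temperature. Phospho-Ser73 cJun antibody with Protein-A acceptor beads provided detection.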
(In general: In Alpha technology, singlet oxygen from a donor bead excites a nearby acceptor bead.)

The next test has as its system 7G8. Put plainly: qHTS profiling for inhibitors of Plasmodium falciparum proliferation (AID 504749; active = well fitted curve in the direction sought with a large enough effect; an effect the other way counts as inactive or inconclusive; note: nearly all actives have a fitted effect of over 60% in size; note: potency is the fitted concentration of half-maximal effect). The note with it: P. falciparum in erythrocytes, SYBR Green DNA, 72 h; series mostly up to 12.8 µM. The procedure, abridged: (§1)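 Each compound contacts P. falciparum-infected red blood cells for 72 h at 37 C; lysis buffer (Tris, EDTA, saponin, Triton X, SYBR Green I) is added and fluorescence measured next morning; values normalized to controls.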

A further test has as its system ATS95. Described as above. The note with it: P. falciparum in erythrocytes, SYBR Green DNA, 72 h; series mostly up to 12.8 µM. The procedure, abridged: as §1
The test system of the next test is CP203. The test is described as above. The note with it: P. falciparum in erythrocytes, SYBR Green DNA, 72 h; series mostly up to 12.8 µM. The procedure, abridged: as §1
In another test the test system is DIV14. Described as above. The note with it: P. falciparum in erythrocytes, SYBR Green DNA, 72 h; series mostly up to 12.8 µM. The procedure, abridged:
as §1

The next test has as its system GB4. Described as above. The note with it: P. falciparum in erythrocytes, SYBR Green DNA, 72 h; series mostly up to 12.8 µM. Summed up: as §1
Test [7] is described as follows: S16 Schwann cell PMP22 intronic element beta-lactamase assay (AID 624044; calls by dose curve;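 note: 0% = DMSO and -100% = potassium clavulanate positive control; nearly all actives have a fitted effect of over 15% in size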). The procedure, abridged:
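Beta-lactamase reporter under a PMP22 intronic regulatory element in stable S16 rat Schwann cells; 24 h compound exposure. 460 nm blue signal normalized between DMSO (0%) and potassium clavulanate, with 535 nm FRET tracking viability; curves classed by r2 and response.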

Test [8] can be described thus: S16 Schwann cell PMP22 intronic element firefly luciferase assay (AID 624032; active = well fitted curve in the direction sought with a large enough effect; an effect the other way counts as inactive or inconclusive;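 note: plate controls were DMSO for no effect and PTC124 positive control mean for full effect; nearly all actives have a fitted effect of over 30% in size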). The procedure, abridged: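 Rat S16 Schwann cells stably carrying firefly luciferase driven by a PMP22 intronic element, in 10% FBS, treated 24 h at 37 C. ONE-Glo luminescence normalized to PTC124 control and DMSO (0%); curves classed by r2, magnitude and activity.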
Test [9] concerns the target Glucocorticoid receptor (Homo sapiens) (UniProt P04150). Put plainly: GR-GFP Redistribution (AID 450;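 active = compounds whose dose series gives a full or clear partial fitted curve of increased nuclear translocation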; note: potency is the fitted concentration of half-maximal effect). The following applies: U2OS GR-GFP nuclear translocation, laser cytometry, 2 h.
The target of test [10] is Cytochrome P450 3A4 (Homo sapiens) (UniProt P08684). Description: qHTS Assay for Activators of Cytochrome P450 3A4 (AID 885; active = well fitted curve in the direction sought with a large enough effect; an effect the other way counts as inactive or inconclusive; note: nearly all actives have a fitted effect of over 65% in size). Summed up:
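Luminescent readout of luciferin formed from 25 uM Luciferin-PPXE (KM level) by 20 nM CYP3A4 in 200 mM KPO4, with 60 min NADPH-driven reaction at room temperature after 10 min compound exposure. Ketoconazole (57 uM) defined 100% inhibition.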

Sequence of 3',5'-cyclic-AMP phosphodiesterase 4B (Homo sapiens) (Q07343 whole entry, looked up): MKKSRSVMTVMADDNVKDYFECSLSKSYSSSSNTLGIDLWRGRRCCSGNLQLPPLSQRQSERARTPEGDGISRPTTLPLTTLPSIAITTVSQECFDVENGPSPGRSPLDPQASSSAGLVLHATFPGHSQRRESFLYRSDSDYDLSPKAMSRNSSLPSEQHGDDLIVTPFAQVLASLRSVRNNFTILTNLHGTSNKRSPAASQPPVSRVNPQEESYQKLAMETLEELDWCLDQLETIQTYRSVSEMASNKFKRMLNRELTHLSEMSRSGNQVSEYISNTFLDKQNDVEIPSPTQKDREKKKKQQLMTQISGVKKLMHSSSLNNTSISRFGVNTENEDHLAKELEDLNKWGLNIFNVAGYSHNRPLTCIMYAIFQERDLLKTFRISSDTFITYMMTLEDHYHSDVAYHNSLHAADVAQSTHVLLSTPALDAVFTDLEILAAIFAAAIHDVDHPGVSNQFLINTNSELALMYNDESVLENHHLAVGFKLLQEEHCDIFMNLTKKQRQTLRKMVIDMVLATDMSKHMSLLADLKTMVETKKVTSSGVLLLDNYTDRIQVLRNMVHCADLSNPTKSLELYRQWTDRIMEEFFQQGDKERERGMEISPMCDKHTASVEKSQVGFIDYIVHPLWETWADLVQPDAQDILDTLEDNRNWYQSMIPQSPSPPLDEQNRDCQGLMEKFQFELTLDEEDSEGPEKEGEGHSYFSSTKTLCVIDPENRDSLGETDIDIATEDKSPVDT
Sequence of Glucocorticoid receptor (Homo sapiens) (P04150 whole entry, looked up, the tested form may be a part): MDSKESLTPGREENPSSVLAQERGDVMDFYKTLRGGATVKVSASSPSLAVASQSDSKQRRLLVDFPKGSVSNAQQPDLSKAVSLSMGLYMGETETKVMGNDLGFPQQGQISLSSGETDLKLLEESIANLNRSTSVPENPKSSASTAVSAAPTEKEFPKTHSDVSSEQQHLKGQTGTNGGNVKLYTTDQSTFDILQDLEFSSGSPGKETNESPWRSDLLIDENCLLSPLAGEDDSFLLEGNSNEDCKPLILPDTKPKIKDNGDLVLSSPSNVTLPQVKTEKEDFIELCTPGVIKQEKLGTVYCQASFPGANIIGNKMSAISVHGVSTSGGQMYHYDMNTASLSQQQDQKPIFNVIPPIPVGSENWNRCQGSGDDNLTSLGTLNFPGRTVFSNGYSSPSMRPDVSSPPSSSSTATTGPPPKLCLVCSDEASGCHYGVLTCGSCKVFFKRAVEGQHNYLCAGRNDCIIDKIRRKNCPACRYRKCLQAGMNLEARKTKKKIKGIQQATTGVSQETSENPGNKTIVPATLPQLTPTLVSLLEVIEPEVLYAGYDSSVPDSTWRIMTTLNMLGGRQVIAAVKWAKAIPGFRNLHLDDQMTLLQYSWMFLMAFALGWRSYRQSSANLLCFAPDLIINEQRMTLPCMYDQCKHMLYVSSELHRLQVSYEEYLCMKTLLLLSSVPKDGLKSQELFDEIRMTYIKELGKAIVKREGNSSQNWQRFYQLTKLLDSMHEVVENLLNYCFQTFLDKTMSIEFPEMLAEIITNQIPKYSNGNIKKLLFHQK
Sequence of Cytochrome P450 3A4 (Homo sapiens) (P08684 whole entry, looked up): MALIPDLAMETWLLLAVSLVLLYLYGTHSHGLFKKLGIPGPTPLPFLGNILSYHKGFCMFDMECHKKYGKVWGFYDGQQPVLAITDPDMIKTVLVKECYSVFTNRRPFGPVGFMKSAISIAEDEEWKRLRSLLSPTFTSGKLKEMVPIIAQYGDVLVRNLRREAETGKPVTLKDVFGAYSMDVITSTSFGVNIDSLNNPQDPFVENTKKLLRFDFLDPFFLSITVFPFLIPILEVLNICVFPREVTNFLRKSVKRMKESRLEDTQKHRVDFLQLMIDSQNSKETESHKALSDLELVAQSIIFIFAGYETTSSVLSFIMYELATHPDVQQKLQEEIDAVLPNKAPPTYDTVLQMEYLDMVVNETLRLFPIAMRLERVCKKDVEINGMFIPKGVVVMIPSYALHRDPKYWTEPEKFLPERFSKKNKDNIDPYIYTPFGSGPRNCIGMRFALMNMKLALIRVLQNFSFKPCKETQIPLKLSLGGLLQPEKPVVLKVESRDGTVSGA

Take `CC#C[C@@]1(O)CC[C@H]2[C@@H]3CCC4=CC(=O)CCC4=C3[C@H](c3ccc(N(C)C)cc3)C[C@]21C`: the outcome in test [1], in [3] and in test [4] was inactive. Besides, the activity change, negative = inhibition in test [2] is 15.9%.

Regarding `NC[C@@H]1O[C@H](O[C@H]2[C@H](O)[C@H](O[C@@H]3O[C@H](CO)[C@@H](O)[C@H](N)[C@@H]3O)[C@@H](N)C[C@H]2N)[C@@H](O)[C@H](O)[C@@H]1O`, the result in [1] and in test [4] was inactive. In addition, the activity change, negative = inhibition in test [2] is -3.83%. The Potency in test [5] was greater than 20.6 µM. Moreover, the Potency entry (in test [6]; in the test on 7G8; in the test with ATS95; in the test on CP203; with DIV14; in the test on GB4) was “inactive” in each case.

Consider `C[C@@H](CNC1CCCCC1)OC(=O)c1ccccc1`, for which the call in test [1], in [3] and in [4] was inactive. For the same compound, the Potency is greater than 20.6 µM in test [5], 0.891 µM (active) with 7G8, 3.61 µM (active) with DIV14 and 4.55 µM (active) in the test on GB4. The Potency result in [7] is “inactive”.

For the compound `CN1CCO[C@H](c2ccccc2)c2ccccc2C1`, the compound was called inactive in [1] and in test [3]. The Potency result (in test [6]; in [8]; with 7G8) was “inactive” throughout.

Regarding `C[C@H](NCCC(c1ccccc1)c1ccccc1)c1ccccc1`, the compound was classed as inactive in test [1] and in [3]. For the same compound, the Potency in test [9] and in test [5] was greater than 20.6 µM in each case. Moreover, the Potency result in [6] and in [10] was “inactive” each time.

For the compound `CC(C)(C)NC[C@H](O)COc1cccc2c1C[C@@H](O)[C@@H](O)C2`, the outcome in [1] and in [4] was inactive. The activity change, negative = inhibition in test [2] is -3.7%. Further, the Potency entry (in test [7]; in the test with 7G8; in the test on ATS95; with CP203; in the test on DIV14; in the test with GB4) was “inactive” in each case.

In the case of `CCc1c(C)[nH]c2c1C(=O)[C@H](CN1CCOCC1)CC2`, the call in [1] and in [4] was inactive. Also, in test [2], the activity change, negative = inhibition is -21.1%. The Potency entry (in test [6]; in [8]; with 7G8; with ATS95; with DIV14; in the test with GB4) was “inactive” throughout.

As to `COCCOC(=O)C1=C(C)NC(C)=C(C(=O)OC(C)C)[C@H]1c1cccc([N+](=O)[O-])c1`, the compound was classed as inactive in test [1] and in test [4]. Further, the activity change, negative = inhibition in test [2] was -10.3%. For the same compound, the Potency in test [9] and in [5] was greater than 20.6 µM in each case. Besides, in test [6], the Potency result was “inactive”.

For the compound `C[N+]1(C)CC[C@@H](OC(=O)[C@@](O)(c2ccccc2)C2CCCC2)C1`, the compound was called inactive in [1], in test [3] and in [4]. In addition, in test [2], the activity change, negative = inhibition was -43.8% (active). Also, the Potency entry in test [6] was “inactive”.

As for `Clc1ccc([C@H](Cn2ccnc2)OCc2c(Cl)cccc2Cl)c(Cl)c1`, the call in test [1] and in [3] was inactive. For the same compound, the Potency in [9] was greater than 20.6 µM; in test [5] it was greater than 20.6 µM; in the test with 7G8, 1.58 µM (active); in the test with CP203, 6.42 µM (active); with DIV14, 5.1 µM (active); in the test with GB4 it was 4.55 µM (active). For the same compound, the Potency entry in [6] was “inactive”.

For `Nc1nc(=S)c2ncn([C@H]3O[C@@H](CO)[C@@H](O)[C@@H]3O)c2[nH]1`, the compound was classed as inactive in test [1], in test [3] and in [4]. Moreover, in test [5], the Potency was greater than 20.6 µM. The Potency result in [6] is “inactive”.
